Dicer inh: human Dicer pre-microRNA cleavage inhibition; Q9UPY3; cat-ELCCA pre-miR-21 Dicer processing, chemiluminescence; stronger effect = higher value; z-score at 25 µM; hit rate 6% among 47,000; in the data active = z-score above about 3, passing the limit was not always enough;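 also: plate controls were vehicle for no effect and no enzyme for full effect; higher signal means more uncleaved substrate so more Dicer inhibition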
Target sequence (Q9UPY3 whole entry, looked up): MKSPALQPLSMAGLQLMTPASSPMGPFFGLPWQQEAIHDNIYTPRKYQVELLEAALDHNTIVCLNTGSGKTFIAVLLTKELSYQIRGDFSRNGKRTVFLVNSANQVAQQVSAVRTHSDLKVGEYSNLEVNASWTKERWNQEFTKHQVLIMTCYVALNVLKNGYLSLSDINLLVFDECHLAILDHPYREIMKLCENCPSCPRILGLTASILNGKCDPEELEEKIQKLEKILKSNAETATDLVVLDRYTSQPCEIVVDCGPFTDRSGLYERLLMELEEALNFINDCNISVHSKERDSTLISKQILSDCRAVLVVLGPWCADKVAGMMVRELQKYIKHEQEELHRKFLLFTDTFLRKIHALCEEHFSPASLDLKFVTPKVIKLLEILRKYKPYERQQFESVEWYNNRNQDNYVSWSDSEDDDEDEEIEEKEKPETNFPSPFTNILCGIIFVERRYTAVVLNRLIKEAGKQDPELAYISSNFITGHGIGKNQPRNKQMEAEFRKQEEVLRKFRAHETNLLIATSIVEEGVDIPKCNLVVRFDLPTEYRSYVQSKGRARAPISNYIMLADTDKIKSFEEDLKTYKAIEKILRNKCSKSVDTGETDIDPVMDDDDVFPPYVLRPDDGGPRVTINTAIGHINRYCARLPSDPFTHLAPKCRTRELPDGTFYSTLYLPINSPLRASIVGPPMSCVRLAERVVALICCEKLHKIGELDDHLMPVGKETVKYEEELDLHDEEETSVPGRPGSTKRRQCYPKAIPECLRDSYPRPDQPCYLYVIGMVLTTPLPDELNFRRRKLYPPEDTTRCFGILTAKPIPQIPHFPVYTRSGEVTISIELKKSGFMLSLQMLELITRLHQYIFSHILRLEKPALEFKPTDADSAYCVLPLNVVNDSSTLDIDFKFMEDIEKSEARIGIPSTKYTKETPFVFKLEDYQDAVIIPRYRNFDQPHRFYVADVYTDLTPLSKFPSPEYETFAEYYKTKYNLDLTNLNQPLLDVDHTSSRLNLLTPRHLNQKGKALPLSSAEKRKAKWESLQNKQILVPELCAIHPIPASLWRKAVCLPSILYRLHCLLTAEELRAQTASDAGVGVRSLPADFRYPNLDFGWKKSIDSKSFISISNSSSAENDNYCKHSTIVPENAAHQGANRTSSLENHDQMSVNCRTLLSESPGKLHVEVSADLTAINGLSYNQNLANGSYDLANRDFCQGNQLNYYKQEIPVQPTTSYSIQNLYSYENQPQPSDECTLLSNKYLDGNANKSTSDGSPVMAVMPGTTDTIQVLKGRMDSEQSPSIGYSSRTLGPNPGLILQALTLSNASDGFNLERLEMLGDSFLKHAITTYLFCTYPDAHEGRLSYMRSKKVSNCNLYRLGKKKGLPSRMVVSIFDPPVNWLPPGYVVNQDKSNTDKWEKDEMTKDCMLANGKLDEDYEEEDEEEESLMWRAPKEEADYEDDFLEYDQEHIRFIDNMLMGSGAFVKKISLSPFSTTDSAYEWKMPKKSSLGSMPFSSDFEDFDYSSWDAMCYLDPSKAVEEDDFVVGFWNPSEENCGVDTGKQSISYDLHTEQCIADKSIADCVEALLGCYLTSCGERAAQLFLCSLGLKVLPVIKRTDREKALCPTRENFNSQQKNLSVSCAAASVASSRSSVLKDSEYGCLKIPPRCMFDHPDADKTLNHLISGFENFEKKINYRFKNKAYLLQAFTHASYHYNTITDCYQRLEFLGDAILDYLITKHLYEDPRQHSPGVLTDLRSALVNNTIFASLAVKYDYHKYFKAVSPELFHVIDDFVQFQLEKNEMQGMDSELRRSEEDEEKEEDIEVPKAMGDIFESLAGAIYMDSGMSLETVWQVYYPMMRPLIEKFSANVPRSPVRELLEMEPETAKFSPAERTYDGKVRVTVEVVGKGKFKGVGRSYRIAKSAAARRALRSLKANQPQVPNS
Numbers without * were called inactive. The full list was thinned out, with hits kept by preference.

What do the screens show for `O=C(C1CC1)N1c2ccccc2CCc2ccccc21`?
Dicer inh: 2.8

What do the screens show for `CC1c2ccsc2CCN1S(C)(=O)=O` (stereo not given)?
Dicer inh: -0.25

What do the screens show for `CCOC(=O)c1cc(-c2ccccc2)sc1NC(=S)Nc1ccccc1`?
Dicer inh: -0.94

How did CSc1ccc([N+](=O)[O-])c(CS(=O)(=O)c2ccccc2)c1 do in these assays?
Dicer inh: -0.58

How did COc1cccc(-c2nnc(SCc3cccc(Cl)c3)o2)c1 do in these assays?
Dicer inh: -0.19

What do the screens show for `CC(NC(=O)OCC1c2ccccc2-c2ccccc21)C(=O)O` (stereo not given)?
Dicer inh: -0.86

Results for CCOc1ccc(-n2nc3ccc(N)cc3n2)cc1 ?
Dicer inh: -3.8

What do the screens show for `CCCOC(=O)C1=C(C)NC2=C(C(=O)CCC2)C1c1ccccc1Br` (stereo not given)?
Dicer inh: 0.42

What do the screens show for `C=CCOC(=O)C(CC(=O)O)NC(=O)OCC1c2ccccc2-c2ccccc21` (stereo not given)?
Dicer inh: -0.22

What do the screens show for `CCC(C)Sc1scc(-c2ccc(Cl)cc2)c1C#N` (stereo not given)?
Dicer inh: 0.21

How did COc1cc(C2/C(=C(\O)c3ccccc3)C(=O)C(=O)N2c2cccc(Cl)c2)ccc1O (stereo not given) do in these assays?
Dicer inh: 2.3

What do the screens show for `O=C(NCCc1c[nH]c2ccccc12)C(=O)Nc1ccc2c(c1)OCO2`?
Dicer inh: 0.74

Results for O=C(Nc1cc2ccccc2s1)NC1Cc2ccccc2C1 ?
Dicer inh: -0.16

What do the screens show for `COc1ccc(N2C(=O)C3C(C2=O)N2CCCN2C3c2ccccc2)cc1` (stereo not given)?
Dicer inh: -0.23

Results for O=C1Nc2ccc(F)cc2/C1=N/N1CCOCC1 ?
Dicer inh: -0.61

What do the screens show for `CCC(CO)NS(=O)(=O)c1cc(-c2nnc3c4ccccc4c(C)nn23)ccc1OC` (stereo not given)?
Dicer inh: 2.8

How did CCc1ccnc(NS(=O)(=O)c2ccccc2)c1 do in these assays?
Dicer inh: 3.8*

How did CCCS(=O)(=O)c1c(C)c(C)n(Cc2ccccc2)c1N do in these assays?
Dicer inh: 3.3

What do the screens show for `O=C(Nc1ccc(Oc2c(Cl)cccc2Cl)nc1)c1ccc2c(c1)CCO2`?
Dicer inh: -0.17

Results for COC(=O)c1sccc1N/C=C(\C#N)S(=O)(=O)c1cccs1 ?
Dicer inh: 19*

What do the screens show for `Cc1ccc(C(=O)Oc2ccc3oc(=O)sc3c2)cc1`?
Dicer inh: 5.1*

Results for Cc1ccc2[nH]c(=O)c(NC(N)=O)nc2c1 ?
Dicer inh: 0.24

What do the screens show for `O=c1oc(-c2ccccc2)nc2sc3c(c12)CCCC3`?
Dicer inh: 0.54

What do the screens show for `Cc1ccsc1/C=C/c1cc(C(F)(F)F)[nH]c(=O)n1`?
Dicer inh: 1.1

What do the screens show for `N#CC(=Nc1ccccc1)C1=C(O)c2ccccc2C1=O`?
Dicer inh: -0.66

How did FC(F)(F)c1cnc(NCc2cccnc2)c(Cl)c1 do in these assays?
Dicer inh: 0.67

Results for COc1cc(C(SCC(=O)O)SCC(=O)O)cc(OC)c1OC ?
Dicer inh: -0.07

How did CN1CCN(C2Cc3ccccc3Sc3ccc(Cl)cc32)CC1 (stereo not given) do in these assays?
Dicer inh: -0.53

How did Cc1ccc(C2Nn3c(C)nnc3SC2C(=O)Nc2cc(C)ccc2C)cc1 (stereo not given) do in these assays?
Dicer inh: 0.36

Results for COc1ccc(NC(=O)c2cc3n(n2)C(C(F)(F)F)CC(c2ccco2)N3)cc1OC (stereo not given) ?
Dicer inh: -0.8

How did O=C(CCCC(=O)c1ccccc1)c1ccccc1 do in these assays?
Dicer inh: -2.2

Results for Cc1sc(N)c(C(=O)c2cccs2)c1C ?
Dicer inh: -3.4

Results for COc1ccccc1C1SCCN1S(=O)(=O)c1ccc(Br)cc1 (stereo not given) ?
Dicer inh: 2.6

How did S=C(NC(Cc1ccccc1)c1ccccc1)NC1CC2C=CC1C2 (stereo not given) do in these assays?
Dicer inh: -0.08

How did COC(=O)c1csc(S(=O)(=O)NC2CCCCNC2=O)c1OC (stereo not given) do in these assays?
Dicer inh: 4*

What do the screens show for `O=C(O)CCCN1Cc2ccccc2C1`?
Dicer inh: 1.3

What do the screens show for `Cc1ccc2c(c1)c(C)c(C)n2CC(O)CN1CCOCC1` (stereo not given)?
Dicer inh: 4.6*

What do the screens show for `Cc1c(C)c(C)c(S(=O)(=O)Nc2cc(Cl)cc(Cl)c2)c(C)c1C`?
Dicer inh: 0.7

What do the screens show for `COc1ccc(C2C3=C(CC(C)(C)CC3=O)Nc3cc4c(cc32)OCO4)cc1` (stereo not given)?
Dicer inh: 6.2*

Results for COc1ccc2sc(Nc3nc(C)n(-c4ccccc4)c(=O)n3)nc2c1 ?
Dicer inh: 1.4

How did Cn1c(=O)c2c(nc(NCCCO)n2Cc2ccccc2F)n(C)c1=O do in these assays?
Dicer inh: 0.32

What do the screens show for `COc1ccc(C(=O)N2CCSC2=S)cc1OC`?
Dicer inh: 3.5*

Results for CN(C)c1ccc(C2Nc3ccccc3NC3=C2C(=O)CC(c2ccccc2)C3)cc1 (stereo not given) ?
Dicer inh: 5.1

Results for CCOC(=O)c1ccc2c(c1)[C@@H]1C=CC[C@@H]1[C@H](c1ccc(C(=O)O)cc1)N2 ?
Dicer inh: 0.06

How did O=C(NCC1c2ccccc2CCN1C(=O)CN1CCOCC1)C1CCCCC1 (stereo not given) do in these assays?
Dicer inh: 4.5*

Results for O=C(COC(=O)CN1C(=O)C(=O)c2ccccc21)NCc1ccco1 ?
Dicer inh: 1.4

Results for CCOc1ccc(C2C(C(=O)OCc3ccccc3)=C(C)N=C3SCCC(=O)N32)cc1OCC (stereo not given) ?
Dicer inh: 2.1

What do the screens show for `COc1ccccc1-c1coc2cc(OC(=O)c3ccc(Cl)cc3)ccc2c1=O`?
Dicer inh: -0.87

How did Cc1c(NC(=O)COC(=O)CN2C(=O)C(=O)c3ccccc32)c(=O)n(-c2ccccc2)n1C do in these assays?
Dicer inh: 3.8*

Results for COc1ccc(NC(c2ccccn2)c2ccc3cccnc3c2O)cc1 (stereo not given) ?
Dicer inh: 3.1*

How did COc1nc(Nc2ccccc2)nc(OC)n1 do in these assays?
Dicer inh: -1.6

Results for CC(C)C(=O)N(c1ccc2oc(=O)sc2c1)S(=O)(=O)c1ccc(Cl)cc1 ?
Dicer inh: 25

Results for COc1ccc(C2=NN3C(C2)c2ccccc2OC3c2ccncc2)cc1 (stereo not given) ?
Dicer inh: 2.1

Results for O=C(Nc1cccc(-c2nc3ccccc3o2)c1)c1ccc([N+](=O)[O-])o1 ?
Dicer inh: 3.5*

What do the screens show for `Brc1ccc(CN2CCN(Cc3ccco3)CC2)cc1`?
Dicer inh: 4.5*

What do the screens show for `COc1ccc(/C=N/N=C/c2ccc(OC)c(OC)c2)cc1OC`?
Dicer inh: -0.68

Results for Cc1ccc(/C(O)=C2/C(=O)C(=O)N(c3ccc(O)cc3)C2c2ccccc2)cc1 (stereo not given) ?
Dicer inh: 0.95

How did COc1ccc(OCc2nc3c4c5c(sc4ncn3n2)CCCCC5)cc1 do in these assays?
Dicer inh: 4.2*

Results for Cn1c(=O)n(CC(=O)O)c(=O)c2c1nc1n2CCCN1c1ccc(Cl)cc1 ?
Dicer inh: 3*

How did CCOc1ccc(S(=O)(=O)N2CCCN(S(=O)(=O)c3ccc(OCC)cc3)CC2)cc1 do in these assays?
Dicer inh: 0.4

How did Cc1cccc(C2N3CC4(C)CN2CC(C)(C3)C4)c1 (stereo not given) do in these assays?
Dicer inh: -0.26

Results for CCOc1ccc(S(=O)(=O)n2cc(C)nc2CC)cc1 ?
Dicer inh: 0.96
